# Test results published in PubChem BioAssay (NCATS).
# Records with an inconclusive call do not appear. A call without a number means that no potency is given here. Active and inactive are the calls of the source. Calls come from the whole dose curve; as a rule, active = well fitted curve in the direction sought with a large enough effect; inconclusive = small, poorly fitted or top-dose-only effect, or another doubt; inactive = no such curve, though single readings can be large; an effect the other way counts as inactive or inconclusive.
# What was measured:
# [1] = target: Metallo-beta-lactamase type 2 (Klebsiella pneumoniae) (UniProt C7C422); assay: qHTS to identify inhibitors of the New Delhi Metallo-beta-lactamase (NDM): assay validation screen against the NCATS LOPAC Collection (AID 1794843); note: series mostly up to about 38 µM
# How it was run: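 Absorbance at 485 nm from nitrocefin turnover (50 uM solution added), read at plateau, gives the read-out. Compounds in DMSO were incubated first with 2 nM final NDM-1 in pH 7.0 HEPES buffer containing 1 uM ZnSO4 and 0.01% Tween20.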
# [2] = target: Glutathione peroxidase 1 (Homo sapiens) (UniProt P07203); assay: Primary qHTS Assay for Inhibitors of Recombinant Selenoprotein Glutathione Peroxidase 1 (GPX1) (AID 1845191); note: nearly all actives have a fitted effect of over 65% in size
# How it was run: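 GPX1 10 nM, GR 100 nM, GSH 1 mM, NADPH 0.5 mM, CHP 0.5 mM (final). 30-min cpd preincubation, RT. Ex340/Em450 read t=0, t=15 min.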
# [3] = target: Phospholipid hydroperoxide glutathione peroxidase GPX4 (Homo sapiens) (UniProt P36969); assay: Primary qHTS Assay for Inhibitors of Recombinant Selenoprotein Glutathione Peroxidase 4 (GPX4) (AID 1845192); note: nearly all actives have a fitted effect of over 65% in size
# How it was run: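 qHTS, GR-coupled: GPX4 200 nM + cpd 30 min RT → GSH 1 mM, NADPH 0.5 mM, GR 100 nM → CHP 0.5 mM start; fluor 340/450 at t0 and t15 min; no-enzyme wells as control.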
# Sequence of Metallo-beta-lactamase type 2 (Klebsiella pneumoniae) (C7C422 whole entry, looked up): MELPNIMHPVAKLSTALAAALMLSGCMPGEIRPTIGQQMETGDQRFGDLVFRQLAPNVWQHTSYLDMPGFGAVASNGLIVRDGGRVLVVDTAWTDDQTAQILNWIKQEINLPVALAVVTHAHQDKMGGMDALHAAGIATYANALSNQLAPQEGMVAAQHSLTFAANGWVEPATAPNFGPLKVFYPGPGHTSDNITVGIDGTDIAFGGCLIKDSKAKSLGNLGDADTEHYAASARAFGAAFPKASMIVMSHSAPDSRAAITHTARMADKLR
# Sequence of Phospholipid hydroperoxide glutathione peroxidase GPX4 (Homo sapiens) (P36969 whole entry, looked up): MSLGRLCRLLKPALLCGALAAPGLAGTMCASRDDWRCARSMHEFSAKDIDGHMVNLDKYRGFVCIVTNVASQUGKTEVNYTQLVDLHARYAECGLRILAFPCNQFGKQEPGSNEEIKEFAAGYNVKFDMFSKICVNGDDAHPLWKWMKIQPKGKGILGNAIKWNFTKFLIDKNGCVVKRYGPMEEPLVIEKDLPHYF
# Sequence of Glutathione peroxidase 1 (Homo sapiens) (P07203 whole entry, looked up): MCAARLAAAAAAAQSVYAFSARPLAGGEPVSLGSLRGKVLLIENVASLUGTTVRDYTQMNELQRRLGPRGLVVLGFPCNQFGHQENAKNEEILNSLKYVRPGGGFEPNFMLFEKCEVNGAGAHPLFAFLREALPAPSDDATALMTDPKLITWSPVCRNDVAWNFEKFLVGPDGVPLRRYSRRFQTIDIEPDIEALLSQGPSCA
SMILES,Potency [1],Potency [2],Potency [3]
O=C1Cc2c([nH]c3ccc(Br)cc23)-c2ccccc2N1,inactive,inactive,inactive
NC[C@@H]1O[C@H](c2ccccc2)Cc2c1ccc(O)c2O,inactive,inactive,inactive
CCN(CC)CCOC(=O)c1cc(Cl)c(N)cc1OC,inactive,inactive,inactive
NC1CONC1=O (stereo unspecified),inactive,inactive,inactive
CSC(N)=NCCC[C@H](N)C(=O)O,inactive,inactive,inactive
c1ccc2nc(C3=NCCN3)ccc2c1,inactive,inactive,inactive
COc1cccc(OC)c1OCCNCC1CSc2ccccc2O1 (stereo unspecified),inactive,inactive,inactive
N[C@@H](CCC(=O)N[C@H](CSN=O)C(=O)NCC(=O)O)C(=O)O,,inactive,
CCCCCCC(=O)OC1CC(C)(C)NC(C)(C)C1,inactive,,inactive
OC[C@H]1NC[C@@H](O)[C@@H]1O,inactive,inactive,inactive
O=C(O)CCC/C=C\C[C@@H]1[C@@H](/C=C/[C@H](O)C2Cc3ccccc3C2)[C@@H](F)C[C@@H]1O,inactive,inactive,inactive
CC(C)NC[C@H](O)COc1ccc(CC(N)=O)cc1,inactive,inactive,inactive
CN1CCN(c2nc3cc(C(F)(F)F)ccc3n3cccc23)CC1,,inactive,inactive
COc1ccc2c(c1)c(CC(=O)O)c(C)n2C(=O)c1ccccc1,inactive,inactive,inactive
C=CC1(C)CC(=O)C2(O)C(C)(O1)C(OC(C)=O)C(O)C1C(C)(C)CCC(O)C12C (stereo unspecified),,inactive,
CC(N)=NCCCC[C@@H](N)C(=O)O,inactive,inactive,inactive
NC1(C(=O)O)CCc2cc(C(=O)O)ccc21 (stereo unspecified),inactive,inactive,inactive
COc1cc([C@@H]2c3cc4c(cc3[C@H](O)C3COC(=O)[C@@H]32)OCO4)cc(OC)c1OC (stereo partly specified),inactive,inactive,inactive
NC(C(=O)N[C@@H]1C(=O)N2C(C(=O)O)=C(Cl)CS[C@H]12)c1ccccc1 (stereo partly specified),inactive,,inactive
O=C(O)/C=C/c1cnc[nH]1,,inactive,inactive
O=C(N[C@@H](Cc1ccccc1)C(=O)CCl)OCc1ccccc1,,inactive,inactive
CC(O)C(O)[C@H]1CNc2nc(N)[nH]c(=O)c2N1 (stereo partly specified),,inactive,
Cn1c(=O)[nH]c2ncn(C)c2c1=O,inactive,inactive,inactive
CCc1ccc2c(-c3cccc(Cl)c3)nc(=O)n(CC)c2n1,inactive,inactive,inactive
